In all, about 94,000 compounds went through this assay and about 4,000 (4.3%) were called active. Entries that show only a call come without a potency. Not shown: some 29% with an inconclusive outcome. The call rests on the fitted dose curve; in most records, active means well fitted inhibition curve with a large enough effect; inconclusive means small, poorly fitted or top-dose-only effect; inactive means no such curve, though single readings can be large or run the other way. This excerpt belongs to a sample that is enriched for actives.
Potency means the concentration at half of the fitted maximal effect.

The assay is described as follows: Cytotoxic Profiling in NIH 3T3 Cell Line of Diverse Libraries Using Quantitative High-Throughput Screening. Further: nearly all actives have a fitted effect of over 55% in size. The settings on record: NIH 3T3 viability, CellTiter-Glo ATP luminescence, 48-72 h; series mostly up to 96.7 µM. The method, boiled down: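 ATP-dependent luminescence (CellTiter-Glo) served as the viability signal for NIH 3T3 cells treated with compound for 48 or 72 hr at 37 °C.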
As to `CNC(=O)C1CCN(c2nccc(Nc3ccccc3F)n2)CC1`, the Potency entry was “inactive”. Regarding `Cc1noc(C)c1S(=O)(=O)N1CCC2(CC1)CN(c1ccccc1)C2=O`, the Potency entry is “inactive”. Next, `Cc1noc(C)c1-c1nccc2c(=O)cc(N3CCOCC3)oc12`: 100 µM (active); `O=C(Cc1ccsc1)NCC1CCCCC(=O)N1` (stereo unspecified): “inactive”. Next, `c1ccc2sc(C3CCCN(Cc4cc5n(n4)CCNC5)C3)nc2c1` (stereo unspecified): “inactive”; `COc1cccc([S+](=O)([O-])N2CCCC3(CC(c4ccccc4)=NO3)C2)c1` (stereo unspecified): “inactive”. Next, `COCCNC(=O)C[C@@H]1C[C@H]2O[C@H](CNC3CCN(C)CC3)[C@@H](O)[C@H]2O1`: “inactive”; `Cc1ccccc1CN1CCC(N2CCCC(C(=O)NC3CC3)C2)CC1` (stereo unspecified): “inactive”.

`O=C(c1ccsc1)N1CCCCCC1c1nnc(-c2ccccc2)o1` (stereo unspecified): the Potency result is “inactive”. Next, `CCc1noc(-c2cccn3c(CNC(=O)C(CC)c4ccccc4)nnc23)n1` (stereo unspecified): “inactive”; `CCCCOC(=O)N1CC(=O)N(Cc2ccco2)CC(O)C1` (stereo unspecified): “inactive”.

Turning to `Cc1cccc(C(=O)N2CCCN(c3nnc4ccccn34)CC2)c1`, the Potency result is “inactive”. Next, `CN(C)Cc1cn(C[C@H]2C[C@@H](NS(=O)(=O)c3ccccc3)[C@H](O)[C@@H]2O)nn1`: “inactive”; `O=C(NCC1CC1)c1ccc2nnc(CC3CC3)n2c1`: “inactive”; `COc1ccc(NC(=O)Cn2ccn3nc(-c4ccc(F)cc4)c(CO)c3c2=O)cc1OC`: “inactive”. Next, `COCCNC(=O)[C@@H]1CCC[C@@H](NCc2ccc(F)cc2)CN(C)C(=O)C1`: “inactive”. For `CN(Cc1ccccc1)Cc1cc(CC2(NCc3ccc(CO)o3)COC2)no1`, the Potency result was “inactive”. With `CN1CCCN(C(=O)c2ccccc2OC(F)(F)F)c2ccccc21`, the Potency entry was “inactive”. In the case of `Cc1ccc(Cl)cc1NC(=O)CN1C(=O)NC(c2ccc(Cl)cc2)C2=C1COC2=O` (stereo unspecified), the Potency is 35.5 µM (active).

Regarding `COc1ccccc1-c1cc(-c2cn[nH]c2)c2cncn2c1`, the Potency is 50.1 µM (active). On to `Cc1ccc(C)c(S(=O)(=O)c2nnn3c2nc(NCc2ccc(F)cc2)c2ccccc23)c1`, for which the Potency is 28.2 µM (active). Next, `COCCC1(NC(=O)C2CCOCC2)CCN(C(=O)C2COc3ccccc3O2)CC1` (stereo unspecified): “inactive”; `CC(C)C(=O)NCC12CCC=C1N(C)C(=O)CC2` (stereo unspecified): “inactive”. Next, `CC(=O)/C=C/C1=CC(C)(C)COc2ccc(O)cc21`: 25.1 µM (active).

As to `CCn1c(=O)c2ccnn2c2ccc(C(=O)NCc3ccc(N4CCOCC4)cc3)cc21`, the Potency entry was “inactive”. Consider `Cn1c(=O)n(C)c2cc(S(=O)(=O)N[C@@H]3CCOC[C@H]3O)ccc21`, for which the Potency result is “inactive”. As for `O=C(CCc1nnn2c1CN(C(=O)NCCc1ccccc1)CC2)NC1CC1`, the Potency result was “inactive”. Next, `Cc1cccc(-c2cc(C3CCN(S(=O)(=O)c4cccc(C#N)c4)CC3)[nH]n2)c1`: 5.01 µM (active); `CN(C)C(=O)c1ccc2oc(-c3ccnc(Cl)c3)nc2c1`: 28.2 µM (active); `O=C(CCn1cncn1)N1CCc2[nH]nc(-c3cccc4ccccc34)c2C1`: “inactive”. Next, `Cc1ccc(CNC(=O)C2CCN(C(=O)c3ncn4c3COC(c3ccc(F)cc3)C4)CC2)cc1` (stereo unspecified): “inactive”; `O=C(NCc1ccncc1)c1csc(N2CCN(c3ccccc3F)CC2)n1`: “inactive”; `Cc1ccc2c(n1)N(C)[C@H](CO)CCN(Cc1cccc(Cl)c1)C2`: “inactive”. Take `c1cncc(-c2cnc([C@@H]3COCCN3Cc3cnc4ccccc4c3)[nH]2)c1`: the Potency result is “inactive”.

`COCCNC(=O)C1CCCN(Cc2cccc(-c3cccs3)c2)C1` (stereo unspecified): the Potency result was “inactive”. With `CC(C)c1ccc(N2C(=O)N[C@@H]3CCN(C(=O)c4ccc(C(C)(C)C)cc4)[C@@H]3C2=O)cc1`, the Potency is 70.8 µM (active). The same measure for `Cc1cc2nc3n(c(=O)c2n1CC(=O)Nc1cccc(C(F)(F)F)c1)CCCC3`: “inactive”; for `Cc1cc(C(=O)NCC(C)C)c2c(C3CCNC3)noc2n1` (stereo unspecified): “inactive”. Consider `O=C(c1ccc(F)c(F)c1)N1CCC([C@@H]2CNC[C@H]2CO)CC1`, for which the Potency entry was “inactive”. The same measure for `CCc1c(C)nn(CCNc2ncnc3c2c(C)nn3C)c1C`: “inactive”; for `O=C1c2c(nc(COc3ccccc3)n2Cc2ccccc2)NCCN1Cc1cccc(Cl)c1`: 28.2 µM (active); for `O=C(NCc1ccncc1)C1CC(=O)N(c2n[nH]c3ccccc23)C1` (stereo unspecified): “inactive”. Next, `CNC(=O)[C@@H](c1ccccc1F)N1CCC[C@H]1C(=O)NCCOC`: “inactive”; `Cc1nc(N2CCC(NC(=O)c3cnccn3)CC2)cc(C(F)(F)F)n1`: “inactive”; `O=C(C1CCC1)N1CCC(C(=O)N2CCCC2c2ccco2)CC1` (stereo unspecified): “inactive”. Regarding `COc1ccccc1N1CCN(C(=O)C[C@@H]2C[C@@H](C(C)C)[C@H](CO)C=C2C)CC1`, the Potency was 100 µM (active). Regarding `CCN1C(=O)CCN(C(=O)NCCCOC)CC12CCOCC2`, the Potency result is “inactive”.

Take `Cc1ccc(CNC(=O)[C@@H]2COCC(=O)N2Cc2ccc(F)cc2)cc1`: the Potency entry is “inactive”.

As to `COCCNc1ncnc2c1CN(C1CCCNCC1)C(=O)CN2C` (stereo unspecified), the Potency result is “inactive”. The same measure for `O=C(NC1CCN(c2cc(-c3ccc(F)cc3)[nH]n2)C1)c1cc2ccccc2[nH]1` (stereo unspecified): 39.8 µM (active).

Regarding `COc1ccccc1C(=O)N1CCC2(CC1)C(=NC1CCCCC1)NC(=O)N2c1cccnc1`, the Potency result was “inactive”. On to `COCCn1ncc(N2CCCC(CC(=O)NCc3cccc(C)c3)C2)cc1=O` (stereo unspecified), for which the Potency result was “inactive”. Next, `CC1(C)[C@H](Cc2cc(CCO)on2)C[C@@H]1NCC1CC1`: “inactive”; `Cc1ccc(CN2CCC(C3CCN(S(C)(=O)=O)CC3)C2)nc1` (stereo unspecified): “inactive”.

As for `Cc1cc(C2CCCN2C(=O)c2ccccc2)on1` (stereo unspecified), the Potency entry is “inactive”. The same measure for `COc1ccc2[nH]c(C(=O)N3C[C@@H](Oc4ccccc4)C[C@H]3C(=O)N3CCCC3)cc2c1`: “inactive”.

Take `Cc1ccc2nc3n(c2c1)[C@@H](CNC(=O)c1ccc(C#N)cc1)COC3`: the Potency was 89.1 µM (active). Next, `Cn1nccc1C(=O)NC1CCCN(c2cc(-c3ccc(F)cc3)[nH]n2)C1` (stereo unspecified): “inactive”; `O=C1NC(=NC2CCCCC2)C2(CCN([S+](=O)([O-])c3ccccc3)C2)N1c1cccnc1` (stereo unspecified): “inactive”; `CC(C)C(=O)N1CCOc2ccc(CN3CCc4ccccc4C3)cc2C1`: “inactive”. Next, `CN1[C@@H](CCC(=O)N2CCOCC2)CNC(=O)[C@@H]2[C@H]1CCN2Cc1ccc(S(C)(=O)=O)cc1`: “inactive”; `O=C(Nc1cccc(Cl)c1)c1cnc2c(c1)N(C(=O)CCc1ccccc1)CCC2`: “inactive”. With `CN(C)c1ccc(CN2CCOC[C@H]2c2ncc(-c3cccc(F)c3)[nH]2)cc1`, the Potency entry was “inactive”. The same measure for `O=C(NCc1cccc(F)c1)C1CN(c2ccccc2)C(=O)N1` (stereo unspecified): “inactive”; for `O=C(NCCc1noc(-c2ccccc2)n1)C1CC1`: “inactive”; for `O=C(NCCOc1ccccc1)c1nc2c(o1)CCN(CC1CCCCC1)CC2`: 79.4 µM (active).

Source of the values: PubChem BioAssay AID1345082 (National Center for Advancing Translational Sciences (NCATS), 2018).
